For some of these results: Results with a measured potency or affinity are listed apart.

What all share (set-up): scale not given: direction of the effect not stated beside the values
The target in test [1] is Protein translocase subunit SecA (Escherichia coli (strain K12)) (UniProt P10408). Nature of the test: Assay to Identify E. coli SecA ATPase Inhibitors. The format is functional. Particulars: 30 µM.
In test [2] the target is T1, Ubiquitin-activating enzyme e1, putative (Leishmania donovani (strain BPK282A1)) (UniProt E9BSI1).
T1 sequence (whole entry): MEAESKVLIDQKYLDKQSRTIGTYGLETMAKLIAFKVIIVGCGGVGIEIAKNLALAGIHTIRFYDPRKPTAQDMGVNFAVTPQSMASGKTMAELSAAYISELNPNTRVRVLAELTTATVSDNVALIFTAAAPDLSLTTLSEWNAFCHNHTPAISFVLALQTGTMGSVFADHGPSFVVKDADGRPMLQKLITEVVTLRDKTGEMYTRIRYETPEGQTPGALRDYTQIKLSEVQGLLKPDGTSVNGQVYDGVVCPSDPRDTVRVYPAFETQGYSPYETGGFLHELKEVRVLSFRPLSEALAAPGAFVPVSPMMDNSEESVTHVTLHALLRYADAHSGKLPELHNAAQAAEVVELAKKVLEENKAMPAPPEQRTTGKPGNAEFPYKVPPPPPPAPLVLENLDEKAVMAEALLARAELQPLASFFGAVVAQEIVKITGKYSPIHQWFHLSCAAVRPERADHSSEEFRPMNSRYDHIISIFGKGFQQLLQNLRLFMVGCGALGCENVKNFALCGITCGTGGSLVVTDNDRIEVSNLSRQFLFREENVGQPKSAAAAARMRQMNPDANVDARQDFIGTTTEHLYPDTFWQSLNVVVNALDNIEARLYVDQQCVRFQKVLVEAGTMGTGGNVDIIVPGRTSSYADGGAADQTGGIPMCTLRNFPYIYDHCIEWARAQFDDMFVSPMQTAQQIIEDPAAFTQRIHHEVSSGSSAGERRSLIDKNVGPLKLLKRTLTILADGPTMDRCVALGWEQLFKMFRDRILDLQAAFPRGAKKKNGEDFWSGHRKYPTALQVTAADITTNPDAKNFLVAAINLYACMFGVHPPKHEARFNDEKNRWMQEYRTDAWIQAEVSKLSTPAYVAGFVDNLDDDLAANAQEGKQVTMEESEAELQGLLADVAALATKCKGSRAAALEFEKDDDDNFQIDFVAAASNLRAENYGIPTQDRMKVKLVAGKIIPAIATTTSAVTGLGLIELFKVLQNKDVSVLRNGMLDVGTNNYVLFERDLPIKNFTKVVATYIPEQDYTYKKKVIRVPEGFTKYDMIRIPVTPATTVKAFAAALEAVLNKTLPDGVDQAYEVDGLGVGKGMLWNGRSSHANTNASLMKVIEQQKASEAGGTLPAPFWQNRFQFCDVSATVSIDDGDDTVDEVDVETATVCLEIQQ
In words: Leishmania donovani Ubiquitin Activating Enzyme (LdE1). The format is functional. The settings on record: 30 µM.

Test [3] concerns the target T2, Aspartate--tRNA(Asp/Asn) ligase (Mycobacterium tuberculosis (strain ATCC 25618 / H37Rv)) (UniProt P9WFW3). Further: in the data most compounds retested in dose-response had high values.
T2 sequence (whole entry): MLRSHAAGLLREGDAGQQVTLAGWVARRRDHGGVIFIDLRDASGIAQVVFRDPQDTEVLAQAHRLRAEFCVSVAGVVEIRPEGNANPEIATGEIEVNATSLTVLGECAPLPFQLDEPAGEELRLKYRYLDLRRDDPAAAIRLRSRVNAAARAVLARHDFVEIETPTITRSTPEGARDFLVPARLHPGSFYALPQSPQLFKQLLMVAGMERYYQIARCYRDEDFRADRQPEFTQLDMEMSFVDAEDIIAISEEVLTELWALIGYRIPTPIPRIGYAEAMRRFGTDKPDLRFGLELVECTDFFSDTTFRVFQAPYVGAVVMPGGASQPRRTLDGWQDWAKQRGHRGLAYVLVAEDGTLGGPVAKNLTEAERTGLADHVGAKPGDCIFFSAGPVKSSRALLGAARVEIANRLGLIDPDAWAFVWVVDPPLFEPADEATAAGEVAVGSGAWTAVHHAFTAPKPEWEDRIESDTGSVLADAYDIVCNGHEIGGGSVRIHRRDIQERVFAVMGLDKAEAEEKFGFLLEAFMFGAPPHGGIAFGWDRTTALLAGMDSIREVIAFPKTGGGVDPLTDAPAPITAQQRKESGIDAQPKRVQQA
Nature of the test: Assay for Asp RNA synthetase-1 from Mycobacterium tuberculosis. The format is functional. The settings on record: 30 µM.

The target in test [4] is AMP-activated protein kinase, AMPK (Homo sapiens) (UniProt P54646+O43741+P54619+Q9UGJ0+Q9Y478+Q13131+Q9UGI9). In words: AMP-dependent Kinase enzyme assay. An in vitro enzyme assay that detects ADP turnover that is directly proportional to AMPK activity. This uses naive AMPK that is activated during the assay with MK-8722. The settings on record: 30 µM. The format is functional.

The target of test [5] is Sialic acid-binding Ig-like lectin 9 (Homo sapiens) (UniProt Q9Y336). In words: Hs-Siglec9 ALPHAscreen SOP 20170721. Particulars: 10 µM.
Sequence of Sialic acid-binding Ig-like lectin 9 (Homo sapiens) (Q9Y336 whole entry): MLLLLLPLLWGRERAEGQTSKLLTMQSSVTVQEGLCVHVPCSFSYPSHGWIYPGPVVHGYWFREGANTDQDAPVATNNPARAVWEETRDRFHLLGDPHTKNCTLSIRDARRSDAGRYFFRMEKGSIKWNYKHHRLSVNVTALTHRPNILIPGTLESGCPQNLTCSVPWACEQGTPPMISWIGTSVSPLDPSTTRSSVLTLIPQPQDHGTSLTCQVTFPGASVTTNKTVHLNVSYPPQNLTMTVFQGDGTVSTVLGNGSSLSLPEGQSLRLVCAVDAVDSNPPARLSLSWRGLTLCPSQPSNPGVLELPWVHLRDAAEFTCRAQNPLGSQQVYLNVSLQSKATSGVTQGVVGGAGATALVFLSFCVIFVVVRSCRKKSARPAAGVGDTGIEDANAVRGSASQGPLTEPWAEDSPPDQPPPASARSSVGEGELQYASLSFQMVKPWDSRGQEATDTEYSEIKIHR
Test [6] has as its system Trypanosoma cruzi. In words: Trypanosoma cruzi phosphomannomutase and mannose-1-phosphate guanylyltransferase assay. Particulars: 10 µM. The format is functional.
In test [7] the target is T3, Arginase-2, mitochondrial (Homo sapiens) (UniProt P78540).
T3 sequence (whole entry): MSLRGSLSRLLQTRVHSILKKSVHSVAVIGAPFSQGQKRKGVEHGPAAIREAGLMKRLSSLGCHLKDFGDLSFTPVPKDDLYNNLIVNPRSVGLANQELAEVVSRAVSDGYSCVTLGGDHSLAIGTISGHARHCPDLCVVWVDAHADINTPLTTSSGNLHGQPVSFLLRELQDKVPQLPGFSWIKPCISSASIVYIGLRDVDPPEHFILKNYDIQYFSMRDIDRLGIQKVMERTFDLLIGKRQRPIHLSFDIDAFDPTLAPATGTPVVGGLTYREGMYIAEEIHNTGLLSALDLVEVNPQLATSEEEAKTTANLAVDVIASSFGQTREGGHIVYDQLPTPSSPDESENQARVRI
Nature of the test: in vitro enzyme assay to detect the production of urea directly proportional to the activity of Arginase II. Further: in the data most compounds retested in dose-response had high values. The format is functional. The settings on record: 33.3 µM.

Test [8] deals with T4, Proteasome subunit beta (Trypanosoma cruzi) (UniProt O96673).
T4 sequence (whole entry): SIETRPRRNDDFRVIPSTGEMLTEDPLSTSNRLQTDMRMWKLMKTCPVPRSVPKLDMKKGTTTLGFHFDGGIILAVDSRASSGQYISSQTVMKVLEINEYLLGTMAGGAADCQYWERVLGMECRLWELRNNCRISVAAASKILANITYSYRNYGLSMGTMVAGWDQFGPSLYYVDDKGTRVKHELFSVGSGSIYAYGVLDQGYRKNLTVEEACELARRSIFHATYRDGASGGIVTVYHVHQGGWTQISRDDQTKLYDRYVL
In words: Trypanosoma cruzi proteasome chymotrypsin-like activity (TcProtChymo) assay. Further: in the data most compounds retested in dose-response had high values. Particulars: 9.37 µM. The format is functional.

Test [9] is filed under the species Homo sapiens. In words: To identify inhibition of the IFN signalling (Jak-Stat) pathway via expression of an eGFP reporter gene under the control of an IFN-stimulated response element (ISRE) containing MxA promoter. The format is functional. Particulars: 30 µM.
Test [10] concerns the target Shiga toxin 2 (Escherichia coli O157:H7) (UniProt P09385+P09386). Nature of the test: E. coli 0.157:H7 Shiga Toxin SOP - stx2 screening assay. The format is functional. The settings on record: 30 µM.
The target of test [11] is T5, Tyrosyl-tRNA synthetase, putative (Trypanosoma cruzi (strain CL Brener)) (UniProt Q4DSP6).
T5 sequence (whole entry): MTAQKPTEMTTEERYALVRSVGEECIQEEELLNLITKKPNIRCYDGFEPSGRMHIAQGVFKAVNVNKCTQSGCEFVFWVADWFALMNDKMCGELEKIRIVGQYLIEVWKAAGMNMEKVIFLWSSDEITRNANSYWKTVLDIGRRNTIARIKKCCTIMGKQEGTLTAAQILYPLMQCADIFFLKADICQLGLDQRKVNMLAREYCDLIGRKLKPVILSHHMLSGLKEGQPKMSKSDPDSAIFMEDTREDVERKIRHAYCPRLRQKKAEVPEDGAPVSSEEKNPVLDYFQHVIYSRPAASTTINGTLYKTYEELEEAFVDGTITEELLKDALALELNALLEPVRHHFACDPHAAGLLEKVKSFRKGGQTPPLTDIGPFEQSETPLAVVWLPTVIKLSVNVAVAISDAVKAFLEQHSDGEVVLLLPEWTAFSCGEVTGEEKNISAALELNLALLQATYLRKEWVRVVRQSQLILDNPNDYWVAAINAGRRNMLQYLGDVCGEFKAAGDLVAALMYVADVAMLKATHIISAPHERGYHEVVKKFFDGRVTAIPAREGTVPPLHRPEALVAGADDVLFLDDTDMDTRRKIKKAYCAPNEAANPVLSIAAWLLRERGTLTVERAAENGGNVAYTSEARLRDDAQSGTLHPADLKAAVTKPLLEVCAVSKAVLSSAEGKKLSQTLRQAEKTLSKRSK
Nature of the test: Trypanosoma cruzi tyrosyl tRNA synthetase (TcYRS) _High Tyrosine SOP. Further: in the data most compounds retested in dose-response had high values. The format is functional. Particulars: 30 µM.

Test [12] deals with T5, Tyrosyl-tRNA synthetase, putative (Trypanosoma cruzi (strain CL Brener)). Nature of the test: Trypanosoma cruzi tyrosyl tRNA synthetase (TcYRS) SOP. The format is functional. The settings on record: 30 µM.
Test [13] concerns the target Chromo domain-containing protein 1 (Saccharomyces cerevisiae (strain ATCC 204508 / S288c) (Baker's yeast)) (UniProt P32657). In words: ScCHD-1 Enzyme Inhibition Assay. Further: in the data most compounds retested in dose-response had high values. The format is functional. Particulars: 30 µM.

Sequence of Chromo domain-containing protein 1 (Saccharomyces cerevisiae (strain ATCC 204508 / S288c) (Baker's yeast)) (P32657 whole entry, the tested form may be a part): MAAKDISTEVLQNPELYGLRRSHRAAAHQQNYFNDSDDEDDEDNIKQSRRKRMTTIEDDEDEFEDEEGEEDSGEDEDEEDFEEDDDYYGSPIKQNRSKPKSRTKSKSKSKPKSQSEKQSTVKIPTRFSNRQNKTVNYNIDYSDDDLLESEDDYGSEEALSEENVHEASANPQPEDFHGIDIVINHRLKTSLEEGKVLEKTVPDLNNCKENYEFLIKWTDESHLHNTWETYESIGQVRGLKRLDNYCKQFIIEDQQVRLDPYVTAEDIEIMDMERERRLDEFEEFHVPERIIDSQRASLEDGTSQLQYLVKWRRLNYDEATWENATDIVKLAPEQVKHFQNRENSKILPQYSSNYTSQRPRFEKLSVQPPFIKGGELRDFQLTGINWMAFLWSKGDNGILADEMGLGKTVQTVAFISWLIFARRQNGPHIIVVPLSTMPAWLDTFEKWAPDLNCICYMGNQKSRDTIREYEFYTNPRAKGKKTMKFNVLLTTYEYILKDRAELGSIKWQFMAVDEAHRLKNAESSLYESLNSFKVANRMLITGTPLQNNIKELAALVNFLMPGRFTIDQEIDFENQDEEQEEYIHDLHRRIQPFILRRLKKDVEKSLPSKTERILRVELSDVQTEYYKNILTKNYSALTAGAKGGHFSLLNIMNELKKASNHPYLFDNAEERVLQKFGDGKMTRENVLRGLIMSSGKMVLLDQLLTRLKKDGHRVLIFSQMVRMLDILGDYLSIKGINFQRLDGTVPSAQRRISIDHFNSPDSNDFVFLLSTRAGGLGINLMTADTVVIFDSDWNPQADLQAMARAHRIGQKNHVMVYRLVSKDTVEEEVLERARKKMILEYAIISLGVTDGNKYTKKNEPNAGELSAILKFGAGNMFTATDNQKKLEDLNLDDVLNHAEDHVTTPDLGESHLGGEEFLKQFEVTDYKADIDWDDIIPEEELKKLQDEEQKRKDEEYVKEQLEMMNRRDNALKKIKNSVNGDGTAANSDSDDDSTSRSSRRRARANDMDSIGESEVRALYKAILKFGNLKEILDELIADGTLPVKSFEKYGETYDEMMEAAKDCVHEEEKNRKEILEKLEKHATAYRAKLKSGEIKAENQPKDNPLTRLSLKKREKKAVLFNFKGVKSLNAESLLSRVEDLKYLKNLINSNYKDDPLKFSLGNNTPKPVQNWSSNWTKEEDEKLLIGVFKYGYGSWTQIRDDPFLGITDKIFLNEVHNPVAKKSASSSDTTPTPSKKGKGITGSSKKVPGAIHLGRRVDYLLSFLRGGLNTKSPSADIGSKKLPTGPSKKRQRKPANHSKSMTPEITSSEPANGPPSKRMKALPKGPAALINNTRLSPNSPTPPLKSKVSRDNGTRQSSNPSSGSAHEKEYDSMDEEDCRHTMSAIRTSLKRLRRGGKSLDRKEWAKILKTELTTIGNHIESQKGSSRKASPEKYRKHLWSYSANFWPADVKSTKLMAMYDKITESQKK
Sequence of Protein translocase subunit SecA (Escherichia coli (strain K12)) (P10408 whole entry): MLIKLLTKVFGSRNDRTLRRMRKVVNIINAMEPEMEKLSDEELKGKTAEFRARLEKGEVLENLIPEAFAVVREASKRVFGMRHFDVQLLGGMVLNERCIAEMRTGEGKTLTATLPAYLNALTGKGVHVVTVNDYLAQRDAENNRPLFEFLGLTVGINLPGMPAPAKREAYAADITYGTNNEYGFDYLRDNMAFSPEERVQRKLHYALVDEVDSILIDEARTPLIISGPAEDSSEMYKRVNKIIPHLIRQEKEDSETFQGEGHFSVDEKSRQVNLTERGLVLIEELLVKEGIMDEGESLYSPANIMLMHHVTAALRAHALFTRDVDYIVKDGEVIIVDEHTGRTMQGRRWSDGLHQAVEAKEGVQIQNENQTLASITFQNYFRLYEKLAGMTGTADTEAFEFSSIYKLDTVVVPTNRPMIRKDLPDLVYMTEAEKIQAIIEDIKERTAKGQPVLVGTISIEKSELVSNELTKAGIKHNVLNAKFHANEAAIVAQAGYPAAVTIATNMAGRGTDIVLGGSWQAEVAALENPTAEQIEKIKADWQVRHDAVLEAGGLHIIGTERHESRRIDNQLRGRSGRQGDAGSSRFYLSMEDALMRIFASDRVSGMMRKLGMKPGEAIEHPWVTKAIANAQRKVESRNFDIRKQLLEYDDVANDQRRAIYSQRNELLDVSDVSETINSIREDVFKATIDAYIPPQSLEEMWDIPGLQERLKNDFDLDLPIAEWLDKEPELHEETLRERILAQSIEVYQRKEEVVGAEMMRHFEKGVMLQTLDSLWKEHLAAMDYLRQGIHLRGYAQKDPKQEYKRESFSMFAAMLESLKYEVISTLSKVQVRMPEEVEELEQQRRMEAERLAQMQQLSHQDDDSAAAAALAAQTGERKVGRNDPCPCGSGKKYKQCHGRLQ

On to `CCN1CCC(c2cncc(N(C)C)n2)CC1`, for which the Percent Effect was -1.04% in test [1]; 13.3% in test [2]; -2.49% in [3]; 1.31% in [4]; -3.05% in test [5]; -2.76% in test [6]. Moreover, the Percent Effect is -3.96% in [7]; 13.5% in test [8]; 6.71% in test [9]; -7.25% in [10]; 3.19% in [11]; 11.5% in [12]. The Percent Effect in test [13] was -4.48%.

On to `CN1CCCC(Cc2cncc(Br)c2)CC1` (configuration not stated), for which the Percent Effect is -3.64% in test [1]; 1.35% in [2]; -6.03% in test [3]; 13.7% in [4]; -1.84% in test [5]; 5.73% in test [6]. Also, the Percent Effect in test [7] was 0.232%; in test [8], 9.05%; in [9] it was -10.1%; in test [10] it was -7.14%; in test [11], 20.4%; in test [12], 22.1%. In addition, in [13], the Percent Effect is -20.8%.

On to `C[C@H]1C[C@@H]2CCN(Cc3ccccn3)C[C@H]2O1`, for which the Percent Effect was -1.13% in test [1]; 0% in test [2]; -1.48% in [3]; 92% in test [4]; -0.495% in test [5]; 1.27% in [6]. Besides, the Percent Effect in test [7] is 1.59%; in test [8], 10.5%; in test [9], 7.67%; in test [10] it was -4.58%; in [11] it was -2.16%; in test [12], -5.13%. Also, the Percent Effect in test [13] was -8.15%.

As to `CN(C)[C@@H]1CCN(C(=O)Cc2ccc(F)cc2)[C@H]1Cc1cnn(C)c1`, the Percent Effect was -0.511% in test [1]; 13.3% in [2]; 7.04% in test [3]; 9.81% in [4]; -9.25% in test [5]; -4.72% in test [6]. Further, the Percent Effect in [7] is -1.63%; in test [8], 12.8%; in [9], -1.72%; in [10], -6.42%; in test [11] it was 3.19%; in test [12], 6.41%. The Percent Effect in test [13] came out at 1.98%.

(Values after ChEMBL document CHEMBL3988442, “University of Dundee, Small-Polar-MMV Screening Library” (2021).)
